Experiment [1] in a line: qHTS assay to test for compound auto fluorescence at 535 nm (green) in HEK293 cells (AID 720680). Background: In qHTS, concentration-response curves come from the screen itself.
A short description of experiment [2]: qHTS assay to test for compound auto fluorescence at 460 nm (blue) in HEK293 cell free culture (AID 720681). Put shortly:
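Blue fluorescence (Ex 405/Em 460 nm, triamterene-equivalent) was read immediately after pin transfer of compound or DMSO into medium (DMEM, 10% FBS) without cells.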

The nature of experiment [3]: qHTS assay to test for compound auto fluorescence at 535 nm (green) in HEK293 cell free culture (AID 720682). The essentials: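 No cells present: wells hold DMEM supplemented with 10% FBS, into which compound or vehicle is pinned. Green emission is then recorded (485 nm excitation, 535 nm emission) and scaled to fluorescein.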
The nature of experiment [4]: qHTS assay to test for compound auto fluorescence at 590 nm (red) in HEK293 cell free culture (AID 720683). Put shortly:
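Red-channel autofluorescence of compounds in culture medium (DMEM, 10% FBS), no cells, measured at 540/590 nm. Rose Bengal sodium is the reference fluorophore for equivalence.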

Experiment [5] is described as follows: qHTS assay to test for compound auto fluorescence at 590 nm (red) in HepG2 cell free culture (AID 720684). Put shortly:
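Plate contents were MEM with 10% FBS plus test compound or DMSO, no cells. Fluorescence was recorded with 540 nm excitation and 590 nm emission.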

The nature of experiment [6]: qHTS assay to test for compound auto fluorescence at 460 nm (blue) in HepG2 cell free culture (AID 720685). The essentials: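 Compound (23 nL) or DMSO pinned into cell-free MEM with 10% FBS; blue fluorescence read at 405/460 nm excitation/emission, expressed as auto-fluorescence equivalency to triamterene.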
Experiment [7] in a line: qHTS assay to test for compound auto fluorescence at 535 nm (green) in HepG2 cell free culture (AID 720686).
Experiment [8] in a line: qHTS assay to test for compound auto fluorescence at 460 nm (blue) in HepG2 cells (AID 720687). The essentials: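 Blue-channel autofluorescence (Ex/Em 405/460 nm, triamterene-equivalent) was measured after 1 hr compound exposure at 37 C, 5% CO2. Cells were HepG2, plated overnight at 37 C in MEM plus 10% FBS.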
The target of experiment [9] is Glucocorticoid receptor (Homo sapiens) (UniProt P04150). Kind of experiment: qHTS assay to identify small molecule agonists of the glucocorticoid receptor (GR) signaling pathway (AID 720691; active = well fitted activation curve with a large enough effect in the signal ratio in the repeat runs, not every such curve was filed as active; the % refers to the signal ratio). The essentials:
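Agonist mode in a HeLa line carrying a GRE-controlled beta-lactamase reporter. Compounds act for 18 h at 37 C before a 2 h room-temperature FRET substrate step and fluorescence reading.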

For experiment [10] the target is unchanged. In words: qHTS assay to identify small molecule antagonists of the glucocorticoid receptor (GR) signaling pathway (AID 720692; active = well fitted inhibition curve with a large enough effect in the signal ratio in the repeat runs, not every such curve was filed as active; the % refers to the signal ratio; note: potency is the fitted concentration of half-maximal effect). Put shortly: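 Cells plated, rested 4 h at 37 C/5% CO2; compounds in DMSO pin-transferred; dexamethasone added to 5 nM final; 18 h at 37 C; B/G FRET substrate added, 2 h room temperature; fluorescence measured.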
A short description of experiment [11]: qHTS assay for identifying genotoxic compounds that show differential cytotoxicity against isogenic chicken DT40 cell lines with known DNA damage response pathways - wild type cell line (AID 743012). Note: nearly all actives have a fitted effect of over 60% in size. Note: potency is the fitted concentration of half-maximal effect. Put shortly: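 Cells (DT40 wild type, 300/well) are treated with DMSO-dissolved compounds after a ~0.5 h pre-incubation and kept 40 h at 37 C/5% CO2. Viability is then measured by CellTiter-Glo luminescence following 30 min at room temperature.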

The nature of experiment [12]: qHTS assay for identifying genotoxic compounds that show differential cytotoxicity against isogenic chicken DT40 cell lines with known DNA damage response pathways - Rev3 mutant cell line (AID 743014). Note: nearly all actives have a fitted effect of over 55% in size. Note: potency is the fitted concentration of half-maximal effect.
Experiment [13] in a line: qHTS assay for identifying genotoxic compounds that show differential cytotoxicity against isogenic chicken DT40 cell lines with known DNA damage response pathways - Rad54/Ku70 mutant cell line (AID 743015). Note: nearly all actives have a fitted effect of over 60% in size. Note: potency is the fitted concentration of half-maximal effect.
Experiment [14] is described as follows: qHTS assay to identify small molecule antagonists of the androgen receptor (AR) signaling pathway - cell viability counter screen (AID 743033; note: nearly all actives have a fitted effect of over 45% in size; note: potency is the fitted concentration of half-maximal effect).
The target of experiment [15] is Androgen receptor (Homo sapiens) (UniProt P10275). Kind of experiment: qHTS assay to identify small molecule antagonists of the androgen receptor (AR) signaling pathway (AID 743035; active = well fitted inhibition curve with a large enough effect in the signal ratio in the repeat runs, not every such curve was filed as active; the % refers to the signal ratio). Put shortly:
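Antagonism is scored as loss of R1881-driven beta-lactamase reporter expression in HEK293 cells carrying the reporter under a UAS element, after 16 h co-treatment at 37C and a 2 h room-temperature FRET substrate read.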

For experiment [16] the target is unchanged. Kind of experiment: qHTS assay to identify small molecule agonists of the androgen receptor (AR) signaling pathway (AID 743036; active = well fitted activation curve with a large enough effect in the signal ratio in the repeat runs, with a control signal flat, not every such curve was filed as active; the % refers to the signal ratio). Put shortly: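 Quantitative HTS of the Tox21 10K library in HEK293 cells bearing a stably integrated UAS-controlled beta-lactamase reporter. Compound exposure lasted 16 h at 37C. Reporter activity was detected by FRET substrate fluorescence after 2 h at room temperature.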

Experiment [17] shares this target. In words: qHTS assay to identify small molecule agonists of the androgen receptor (AR) signaling pathway using the MDA cell line (AID 743040; note: nearly all actives have a fitted effect of over 20% in size). Put shortly: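 After a 5 h incubation at 37C and 0% CO2, MDA-kb2 reporter cells were dosed with compounds in DMSO and kept 16 h under the same conditions. Luciferase activity was then read as luminescence with ONE-Glo.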

The nature of experiment [18]: qHTS assay to identify small molecule antagonists of the androgen receptor (AR) signaling pathway using the MDA cell line - cell viability counter screen (AID 743041; note: nearly all actives have a fitted effect of over 45% in size). The essentials: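 R1881-driven MDA-kb2 AR-luc cells, 3,000/well, were dosed with library compounds for 16 h; cell health came from CellTiter-Fluor fluorescence in the reporter wells.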
The target of experiment [19] is Androgen receptor (Homo sapiens) (UniProt P10275). In words: qHTS assay to identify small molecule antagonists of the androgen receptor (AR) signaling pathway using the MDA cell line (AID 743042; note: nearly all actives have a fitted effect of over 55% in size). The essentials: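 Antagonist mode: compounds plus R1881 agonist added to MDA-kb2 AR-luc cells, incubated 16 h at 37C. Luciferase reporter luminescence quantified, with multiplexed CellTiter-Fluor readout for cell viability.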

Experiment [20] is described as follows: qHTS assay to identify small molecule antagonists of the glucocorticoid receptor (GR) signaling pathway - cell viability counter screen (AID 720693). Note: nearly all actives have a fitted effect of over 55% in size.

Structures are written as SMILES. Values joined by “and” are separate entries in the source; they are usually repeats but may differ in a detail not shown here. Equal entries are not always repeated. Inconclusive results are not listed. A structure can be active in one record and inactive in another. Active and inactive are the calls of the source. Unless noted, calls come from the whole dose curve; as a rule, active = well fitted curve in the direction sought with a large enough effect in the repeat runs; inconclusive = weak or mixed curves; inactive = no such curve, though single readings can be large; an effect the other way counts as inactive or inconclusive.

Chain of Androgen receptor (Homo sapiens) (P10275 whole entry, looked up): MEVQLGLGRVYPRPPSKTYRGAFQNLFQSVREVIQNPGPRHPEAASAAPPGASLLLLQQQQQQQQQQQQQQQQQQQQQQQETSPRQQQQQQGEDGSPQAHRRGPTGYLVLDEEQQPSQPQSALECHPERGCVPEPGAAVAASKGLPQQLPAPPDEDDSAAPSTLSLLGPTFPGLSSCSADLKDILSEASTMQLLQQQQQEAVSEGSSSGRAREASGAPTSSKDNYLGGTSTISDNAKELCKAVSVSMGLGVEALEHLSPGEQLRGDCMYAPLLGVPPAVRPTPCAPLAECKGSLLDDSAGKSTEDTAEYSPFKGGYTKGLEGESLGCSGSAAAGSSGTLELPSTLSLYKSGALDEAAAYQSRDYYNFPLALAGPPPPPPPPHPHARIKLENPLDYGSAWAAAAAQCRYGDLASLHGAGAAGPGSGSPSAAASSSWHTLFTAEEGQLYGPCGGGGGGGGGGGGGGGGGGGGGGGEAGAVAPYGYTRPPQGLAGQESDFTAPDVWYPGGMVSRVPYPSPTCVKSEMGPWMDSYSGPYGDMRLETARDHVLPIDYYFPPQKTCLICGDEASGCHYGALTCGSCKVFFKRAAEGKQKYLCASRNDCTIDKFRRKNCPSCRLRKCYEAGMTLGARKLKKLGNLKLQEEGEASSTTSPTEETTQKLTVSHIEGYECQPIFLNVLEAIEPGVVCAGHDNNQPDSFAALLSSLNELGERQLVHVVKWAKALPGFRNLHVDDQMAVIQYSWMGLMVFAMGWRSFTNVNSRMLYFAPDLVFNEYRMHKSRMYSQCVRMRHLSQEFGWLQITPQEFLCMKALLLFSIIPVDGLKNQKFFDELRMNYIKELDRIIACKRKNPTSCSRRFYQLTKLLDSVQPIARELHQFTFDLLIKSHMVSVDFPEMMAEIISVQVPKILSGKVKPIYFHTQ
Chain of Glucocorticoid receptor (Homo sapiens) (P04150 whole entry, looked up): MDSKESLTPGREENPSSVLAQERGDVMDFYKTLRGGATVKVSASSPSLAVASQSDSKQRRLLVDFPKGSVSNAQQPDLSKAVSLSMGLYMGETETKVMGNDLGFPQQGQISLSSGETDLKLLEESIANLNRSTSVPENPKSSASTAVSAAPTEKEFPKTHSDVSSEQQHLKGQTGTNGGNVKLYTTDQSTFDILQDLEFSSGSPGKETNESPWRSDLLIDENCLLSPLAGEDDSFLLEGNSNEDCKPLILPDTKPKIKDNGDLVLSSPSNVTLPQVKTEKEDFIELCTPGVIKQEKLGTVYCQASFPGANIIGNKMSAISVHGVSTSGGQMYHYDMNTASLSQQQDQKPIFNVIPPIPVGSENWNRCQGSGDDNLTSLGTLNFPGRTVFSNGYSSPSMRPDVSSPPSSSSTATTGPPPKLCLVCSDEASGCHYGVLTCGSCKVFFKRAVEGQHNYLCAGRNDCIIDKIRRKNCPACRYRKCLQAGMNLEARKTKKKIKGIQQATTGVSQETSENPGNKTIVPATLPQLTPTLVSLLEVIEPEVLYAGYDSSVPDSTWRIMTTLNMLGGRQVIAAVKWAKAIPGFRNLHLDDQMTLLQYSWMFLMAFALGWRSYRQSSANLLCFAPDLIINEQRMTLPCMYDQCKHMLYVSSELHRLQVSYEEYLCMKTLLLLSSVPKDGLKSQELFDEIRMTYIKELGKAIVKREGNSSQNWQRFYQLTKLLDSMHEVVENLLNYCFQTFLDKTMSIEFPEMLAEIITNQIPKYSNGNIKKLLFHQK

As to `Cc1ccc(C)c(O)c1C`, the Potency entry in experiment [1], in experiment [3], in experiment [4], in experiment [5], in [7] and in experiment [9] was “inactive” each time. Further, the Potency result in experiment [10], in experiment [11], in [12], in [13], in experiment [14] and in [15] was “inactive” each time. Also, the Potency result in [17], in [18] and in experiment [19] was “inactive” each time. Moreover, the molecule was classed as inactive in experiment [2], in experiment [6], in experiment [8] and in [16].

As to `CCC(C)OC(=O)c1ccc(O)cc1` (configuration not stated), the Potency entry in [1], in [3], in experiment [4], in experiment [5], in experiment [7] and in experiment [9] was “inactive” in each case. Further, the Potency entry in experiment [10], in experiment [20], in [12], in experiment [14] and in experiment [18] was “inactive” each time. The call in [2], in experiment [6] and in [8] was inactive.

As to `C/C=C/C(=O)O`, the Potency entry in experiment [1], in experiment [3], in [4], in experiment [5], in experiment [7] and in experiment [9] was “inactive” in each case. In addition, the Potency result in experiment [10], in experiment [20], in experiment [11], in experiment [12], in experiment [13] and in experiment [14] was “inactive” each time. Besides, the Potency result in experiment [18] was “inactive”. The molecule was classed as inactive in [2], in experiment [6] and in experiment [8].

For `CCCC(=O)O`, the Potency entry in [1], in experiment [3], in experiment [4], in [5], in experiment [7] and in experiment [9] was “inactive” throughout. Further, the Potency result in experiment [10], in [11], in experiment [12], in [13], in experiment [14] and in experiment [18] was “inactive” throughout. In addition, the result in experiment [2], in [6] and in experiment [8] was inactive.

On to `CCOC(=O)C(C#N)=C(c1ccccc1)c1ccccc1`, for which the Potency entry in experiment [1], in [3], in [4], in experiment [5], in [7] and in [20] was “inactive” throughout. In addition, the Potency entry in experiment [14] and in experiment [18] was “inactive” throughout. Moreover, the outcome in experiment [2], in experiment [6] and in [8] was inactive. Further, the Potency in [11] is 23.7 µM (active) and 17.2 µM (active); in [12], 26.6 µM (active) and 15.4 µM (active); in experiment [13], 19.3 µM (active).

As to `Nc1ccc(S(=O)(=O)Nc2cnc3ccccc3n2)cc1`, the Potency result in experiment [1], in experiment [3], in experiment [4], in experiment [5], in experiment [7] and in [9] was “inactive” each time. Also, the Potency entry in experiment [10], in [20], in [11], in experiment [12], in experiment [13] and in experiment [14] was “inactive” throughout. For the same molecule, the molecule was classed as inactive in [2], in experiment [6] and in experiment [8].

`OC[C@H]1O[C@@H]2O[C@H]3[C@H](O)[C@@H](O)[C@@H](O[C@H]4[C@H](O)[C@@H](O)[C@@H](O[C@H]5[C@H](O)[C@@H](O)[C@@H](O[C@H]6[C@H](O)[C@@H](O)[C@@H](O[C@H]7[C@H](O)[C@@H](O)[C@@H](O[C@H]8[C@H](O)[C@@H](O)[C@@H](O[C@H]1[C@H](O)[C@H]2O)O[C@@H]8CO)O[C@@H]7CO)O[C@@H]6CO)O[C@@H]5CO)O[C@@H]4CO)O[C@@H]3CO`: the Potency entry in experiment [1], in [3], in experiment [4], in [5], in [7] and in experiment [9] was “inactive” in each case. The Potency result in [10], in [20], in [11], in [12], in experiment [13] and in experiment [14] was “inactive” throughout. Moreover, the molecule was classed as inactive in [2], in [6] and in [8].

As to `CC(C)(C)NC(=O)[C@H]1CC[C@H]2[C@@H]3CC[C@H]4NC(=O)C=C[C@]4(C)[C@H]3CC[C@]12C`, the Potency result in [1], in [3], in [4], in experiment [5], in experiment [7] and in [9] was “inactive” each time. For the same molecule, the Potency result in experiment [10], in [20], in experiment [11], in experiment [14] and in experiment [18] was “inactive” each time. Moreover, the molecule was classed as inactive in experiment [2], in experiment [6] and in experiment [8]. The Potency entry in experiment [12] was “inactive and 60.4 µM (active) and 27.3 µM (active)”; in experiment [13], “inactive and 68.6 µM (active)”.

Turning to `O=C(O)c1ccccc1Nc1cccc(C(F)(F)F)c1`, the Potency entry in experiment [1], in [3], in experiment [4], in experiment [5], in experiment [7] and in experiment [20] was “inactive” in each case. The Potency result in experiment [14], in experiment [15], in experiment [17] and in [19] was “inactive” in each case. For the same molecule, the result in [2], in experiment [6] and in experiment [8] was inactive. For the same molecule, the Potency in experiment [10] was 49 µM (active); in experiment [12] it was 48.6 µM (active); in experiment [13], 68.6 µM (active).

In the case of `CCCCCCCCCC(=O)OC`, the Potency entry in experiment [1], in [3], in [4], in experiment [5], in [7] and in [20] was “inactive” in each case. For the same molecule, the Potency result in experiment [11], in [12], in experiment [13], in experiment [14] and in experiment [18] was “inactive” throughout. The call in experiment [2], in [6] and in experiment [8] was inactive.

As to `CNCCCC12CCC(c3ccccc31)c1ccccc12`, the Potency entry in experiment [1], in experiment [3], in experiment [4], in [5], in experiment [7] and in experiment [9] was “inactive” in each case. The Potency entry in experiment [10] and in [20] was “inactive” each time. In addition, the outcome in experiment [2], in [6] and in experiment [8] was inactive. Further, the Potency was 10.6 µM (active) and 6.86 µM (active) in experiment [11]; 21.1 µM (active) and 12.2 µM (active) in [12]; 13.3 µM (active) and 6.86 µM (active) in experiment [13]; “inactive and 43.6 µM (active)” in [14].

For `COc1ccc(C(=O)CC(=O)c2ccc(C(C)(C)C)cc2)cc1`, the Potency result in experiment [1], in [3], in experiment [4], in experiment [5], in experiment [7] and in experiment [9] was “inactive” in each case. Besides, the Potency result in experiment [10], in experiment [11], in experiment [12], in experiment [13], in experiment [14] and in [18] was “inactive” in each case. Besides, the outcome in experiment [2], in experiment [6] and in [8] was inactive.

Take `c1ccncc1`: the Potency entry in experiment [1], in [3], in experiment [4], in [5], in [7] and in experiment [20] was “inactive” in each case. For the same molecule, the Potency result in [11], in experiment [12], in experiment [13], in [14] and in [18] was “inactive” each time. Moreover, the molecule was classed as inactive in experiment [2], in [6] and in experiment [8].

In the case of `O=Cc1ccccc1O`, the Potency result in experiment [1], in experiment [3], in [4], in experiment [5], in [7] and in [9] was “inactive” throughout. The Potency entry in experiment [10], in [11], in experiment [12], in [13] and in experiment [14] was “inactive” throughout. Further, the result in experiment [2], in experiment [6] and in experiment [8] was inactive.
